Drawing on PubChem BioAssay (Tox21), this text covers Potency and activity change, negative = inhibition for 40 compounds.

A number with no mark means an inactive call. Entries that show only a call come without a potency. The source made the active and inactive calls. The call rests on the fitted dose curve.

The target of the assay is Acetylcholinesterase (Homo sapiens) (UniProt P22303). Put plainly: Acetylcholinesterase (AChE) small molecule antagonists: enzyme-based qHTS assay with human liver microsomes (AID 1347399). Further: nearly all actives have a fitted effect of over 60% in size. As to conditions: Potency: qHTS inhibition; outcome: qHTS inhibition; series mostly up to 115 µM. The source says: National Center for Advancing Translational Sciences [NCATS]
Acetylcholinesterase (Homo sapiens), sequence (P22303 whole entry, looked up): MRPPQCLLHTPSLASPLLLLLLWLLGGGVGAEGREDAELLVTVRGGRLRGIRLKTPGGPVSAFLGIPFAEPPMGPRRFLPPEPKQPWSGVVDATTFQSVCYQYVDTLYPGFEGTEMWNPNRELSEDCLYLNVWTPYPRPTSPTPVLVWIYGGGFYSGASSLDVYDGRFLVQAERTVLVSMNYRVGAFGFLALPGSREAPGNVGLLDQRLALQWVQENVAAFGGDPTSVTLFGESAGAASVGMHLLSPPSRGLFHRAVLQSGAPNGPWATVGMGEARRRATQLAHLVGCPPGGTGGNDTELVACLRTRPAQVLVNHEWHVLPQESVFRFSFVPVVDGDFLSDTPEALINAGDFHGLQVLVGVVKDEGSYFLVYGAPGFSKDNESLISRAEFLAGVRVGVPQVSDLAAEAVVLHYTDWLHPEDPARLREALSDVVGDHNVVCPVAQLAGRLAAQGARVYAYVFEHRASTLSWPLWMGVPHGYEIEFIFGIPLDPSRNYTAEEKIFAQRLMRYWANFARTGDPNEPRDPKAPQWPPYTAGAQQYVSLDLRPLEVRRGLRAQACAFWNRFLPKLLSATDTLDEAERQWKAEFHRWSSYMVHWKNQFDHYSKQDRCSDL
Division of Preclinical Innovation [DPI]
U.S. Environmental Protection Agency [EPA]
National Institutes of Environmental Health Sciences [NIEHS]
National Toxicology Program [NTP]
U.S. Food and Drug Administration [FDA]
Acetylcholinesterase (AChE) is the primary cholinesterase in the body that hydrolyzes a key neurotransmitter, acetylcholine. Inhibition of AChE activity can lead to neurotoxicity. The known inhibitors include organophosphorous pesticides (OP), chemical warfare agents, drugs, and various phytochemicals. Some compounds like OP compounds may need metabolic activation to be active AChE inhibitors. The cytochrome P450 (CYP) superfamily in the human microsomes is responsible for the metabolism of various endogenous and exogenous compounds.
An enzyme-based assay with the recombinant human AChE, human liver microsomes and Amplite Colormetric acetylcholinesterase assay kit (AAT Bioquest, Sunnyvale, CA) was used to evaluate compounds in the Tox21 10K library that need metabolic activation for AChE inhibition. The assay uses 5, 5-dithiobis-(2-nitrobenzoic acid) (DTNB) to quantify the thiocholine produced from the hydrolysis of acetylthiocholine by AChE.
Tox21 Assay Protocol Summary:
For the enzyme-based AChE assay with microsomes addition, a mixture of human AChE (50 mU/mL) and human liver microsomes (0.25 mg/mL, final concentration) in 3 uL/well was dispensed into black, clear-bottom 1536-well plates using a Multidrop Combi dispenser (Thermo Scientific, MA). Then, 23 nL of compound or DMSO (vehicle control) was transferred into the assay plates by a Pintool Station (Wako Automation, CA). Following compound addition, 1 uL of NADPH (0.25 mg/mL, final concentration) was transferred to the assay plate by a Flying Reagent Dispenser (Beckman Coulter, CA). The plates were incubated for 30 min at 37 C and 5% CO2, followed by the addition of 4 uL of colorimetric detection cocktail solution (DTNB, acetylthiocholine) into each well using a Flying Reagent Dispenser (Beckman Coulter, CA) and then 10 min incubation at room temperature.
A general note: In qHTS, concentration-response curves come from the screen itself.
As for `O=C(O)[C@H](O)[C@@H](O)[C@H](O)[C@H](O)CO`, the Potency result was “inactive”.

With `c1ccc(Nc2ccccc2)cc1`, the Potency entry was “inactive”. Still for that read-out and setting: with `CCC(COC(=O)CCS)(COC(=O)CCS)COC(=O)CCS` the entry was “inactive”. `C=CCCCCCCCCCCCCCCCC`: the activity change, negative = inhibition is -0.261% [at 10.5 µM].

`CO/N=C(/C(=O)N[C@@H]1C(=O)N2C(C(=O)O)=C(Cn3nnc(C)n3)CS[C@H]12)c1csc(N)n1`: the Potency entry is “inactive”. For the compound `CCCCCCCCCCCCCC`, the Potency result is “inactive”. As for `COCCCOc1cc(C[C@@H](C[C@H](N)[C@@H](O)C[C@H](C(=O)NCC(C)(C)C(N)=O)C(C)C)C(C)C)ccc1OC`, the Potency entry is “inactive”. Turning to `O=C(O)c1ccc2c(c1)C(=O)OC2=O`, the Potency result was “inactive”. In the case of `CCC(=O)OCCC(C)CCC=C(C)C` (stereo not given), the Potency result was “inactive”.

In the case of `CC(=O)OC(C)C`, the Potency result is “inactive”.

As to `O=C1c2ccccc2C(=O)N1CO`, the Potency entry is “inactive”. For the compound `CCCOCCC`, the Potency entry is “inactive”. As to `O=c1cc(O)c(Cl)c[nH]1`, the Potency entry is “inactive”. On the same count and under the same terms, with `CCCCCCCCOc1ccccc1C(=O)Nc1ccc(C(=O)OCC[N+](C)(CC)CC)cc1` the entry was “inactive”. As for `Nc1cc(Cl)c(N)c(Cl)c1`, the Potency result was “inactive”. For `O=S(=O)(O)CCCN1CCOCC1`, the Potency entry is “inactive”. With `CCCCCCC(C)OC(=O)COc1nc(F)c(Cl)c(N)c1Cl` (stereo not given), the Potency entry was “inactive”. In the case of `C[C@@H](N)C(=O)O`, the Potency entry was “inactive”.

With `CCCCCCCCCCCCN1CCCCCC1=O`, the Potency result was “inactive”. Take `Clc1cc(Cl)c(Cl)cc1Cl`: the Potency entry is “inactive”. Still for that read-out and setting: with `CC(=O)OCC(=O)[C@@]1(O)CC[C@H]2[C@@H]3CCC4=CC(=O)C=C[C@]4(C)[C@H]3[C@@H](O)C[C@@]21C` the entry was “inactive”; with `CCCCC1C(=O)N(c2ccccc2)N(c2ccccc2)C1=O`, “inactive”; with `O=S(=O)(O)c1cc(O)c(O)c(S(=O)(=O)O)c1`, “inactive”. For `Brc1cc(Oc2cc(Br)c(Br)c(Br)c2Br)c(Br)c(Br)c1Br`, the Potency result was “inactive”.

On to `Oc1ccc(Cl)cc1Cc1cc(Cl)ccc1O`, for which the Potency result was “inactive”.

As for `O=C(O)CC(=O)O`, the Potency result is “inactive”. On the same count and under the same terms, with `CCCCCCCC(=O)OCCCCCC` the entry was “inactive”. Regarding `c1ccc2c(c1)CCc1ccccc1N2`, the Potency entry is “inactive”. Consider `Cc1ccc(Br)cc1`, for which the Potency entry is “inactive”. Take `O=C(O)c1cc(=O)[nH]c(=O)[nH]1`: the Potency entry was “inactive”. As for `O=C(O)CNc1ccccc1`, the Potency entry was “inactive”. With `Cc1ccc2cccnc2c1`, the Potency result is “inactive”. On the same count and under the same terms, with `CC(=O)O[C@]1(C(C)=O)CC[C@H]2[C@@H]3C=C(Cl)C4=CC(=O)[C@@H]5C[C@@H]5[C@]4(C)[C@H]3CC[C@@]21C` the entry was “inactive”. On the same count and under the same terms, the value for `O=[N+]([O-])c1cc(C2CCCCC2)c(O)c([N+](=O)[O-])c1` was “inactive”. For `NCc1ccccc1Sc1ccccc1CO`, the Potency result is “inactive”. In the case of `O=C(OCC(O)CO)c1ccccc1Nc1ccnc2c(C(F)(F)F)cccc12` (stereo not given), the Potency result was “inactive”. On the same count and under the same terms, the value for `OC[C@H]1O[C@H](O[C@H]2O[C@H](CO)[C@@H](O)[C@H](O)[C@H]2O)[C@H](O)[C@@H](O)[C@@H]1O` was “inactive”; that for `C/C=C(\C)C(=O)OCCc1ccccc1` was “inactive”; that for `N[C@@H](Cc1cc(I)c(O)c(I)c1)C(=O)O` was “inactive”. Consider `C=CC(C)(C)CC(=O)OC`, for which the Potency result is “inactive”.
